Test [1] can be described thus: NCI Yeast Anticancer Drug Screen. Data for the rad50 strain (AID 155).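 Further: 0% = growth of vehicle-only cultures of the same strain.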 The following applies: S. cerevisiae rad50 strain growth inhibition, active compounds read high; at 50.0 µM unless noted. The essentials: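 Inhibition values express reduced yeast growth in compound-treated cultures relative to vehicle-treated controls.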
A short description of test [2]: NCI Yeast Anticancer Drug Screen. Data for the mec2-1 strain (AID 157). To be noted: S. cerevisiae mec2-1 strain, active compounds read high; at 50.0 µM unless noted. The gist of the method: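 Using mec2-1 yeast: add compound, measure growth, express inhibition versus vehicle-treated cultures.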
A short description of test [3]: NCI Yeast Anticancer Drug Screen. Data for the sgs1 mgt1 strain (AID 161).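 Further: 0% = growth of cultures given vehicle only.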 To be noted: S. cerevisiae sgs1 mgt1 strain, active compounds read high; at 50.0 µM unless noted. The gist of the method: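 Growth of a repair-deficient yeast mutant was monitored after compound treatment and expressed as inhibition relative to vehicle-treated cultures.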
Test [4] is described as follows: NCI Yeast Anticancer Drug Screen. Data for the cln2 rad14 strain (AID 165).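 Further: 0% = growth equal to vehicle treated cultures.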 The following applies: S. cerevisiae cln2 rad14 strain, active compounds read high; at 50.0 µM unless noted. The essentials: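 Yeast strain cln2 rad14, bearing defects in cell cycle control and DNA repair, serves as the test system; values reflect growth inhibition compared with vehicle.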
Test [5] can be described thus: NCI Yeast Anticancer Drug Screen. Data for the bub3 strain (AID 167). The following applies: S. cerevisiae bub3 mutant strain, active compounds read high; at 50.0 µM unless noted. The essentials:
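Steps: expose the mutant yeast strain to compound; grow alongside vehicle-treated cultures; measure growth; express inhibition against the vehicle cultures.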

A short description of test [6]: NCI Yeast Anticancer Drug Screen. Data for the mlh1 rad18 strain (AID 175). The following applies: S. cerevisiae mlh1 rad18 strain growth inhibition, active compounds read high; at 50.0 µM unless noted. The gist of the method:
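Steps: expose repair-defective yeast to compound; measure growth; express inhibition against vehicle-treated controls.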

The record followed here is PubChem BioAssay (NCI).

About 79,000 compounds went through this panel and 15% of them were active in at least one assay; those are over-represented in the sample as a whole. Calls of active or inactive are those of the source. No stated cut-off is given here; in the data, active means growth inhibition above about 70%; inactive means the rest.

Take `Nc1ccccc1C1CCCCC1`: the growth inhibition was 32.1% (inactive) in test [1]; -13.6% (inactive) in test [2]; 52% (inactive) in test [3]; -19.4% (inactive) in test [4]; 3.95% (inactive) in test [5]; 26.6% (inactive) in test [6].
Regarding `O=C(CCCC(=O)N/N=C/c1ccccc1O)N/N=C\c1ccccc1O`, the growth inhibition was 4.55% (inactive) in test [1]; -6.65% (inactive) in test [2]; -20.4% (inactive) in test [3]; 3.35% (inactive) in test [4]; -3.5% (inactive) in test [5]; -12.9% (inactive) in test [6].
Consider `O=[N+]([O-])c1ccccc1/C=C/c1ccccn1`, for which the growth inhibition in test [1] was 2.4% (inactive); in test [2], 2.35% (inactive); in test [3], -3.55% (inactive); in test [4], 20% (inactive); in test [5], 41.3% (inactive); in test [6], 21.1% (inactive).
With `Cc1[nH]nc2c1C(=O)C=C(N(CCO)c1ccccc1)C2=O`, the growth inhibition was -24.6% (inactive) in test [1]; 5.35% (inactive) in test [2]; 2.25% (inactive) in test [3]; 11.2% (inactive) in test [4]; -11.9% (inactive) in test [5]; -6.55% (inactive) in test [6].
On to `O=C1/C(=N\[O-])C(S(=O)(=O)[O-])=Cc2cc(S(=O)(=O)[O-])cc(O)c21.O=C1/C(=N\[O-])C(S(=O)(=O)[O-])=Cc2cc(S(=O)(=O)[O-])cc(O)c21.[Cu+2]`, for which the growth inhibition was -1.8% (inactive) in test [1]; 8.1% (inactive) in test [2]; -0.65% (inactive) in test [3]; -11.7% (inactive) in test [4]; -2.4% (inactive) in test [5]; -19.5% (inactive) in test [6].
As to `Cc1cccc(NC(=O)Nc2ccccc2Cl)n1`, the growth inhibition was 23.5% (inactive) in test [1]; -3.6% (inactive) in test [2]; 24.4% (inactive) in test [3]; 25.7% (inactive) in test [4]; 13.2% (inactive) in test [5]; 16.6% (inactive) in test [6].
As for `CC1=C(C(=O)Nc2ccccc2)C(c2ccc3c(c2)OCO3)C(C(=O)Nc2ccccc2)=C(C)N1`, the growth inhibition is 38.3% (inactive) in test [1]; 33.5% (inactive) in test [2]; 10.5% (inactive) in test [3]; 17.1% (inactive) in test [4]; 38.5% (inactive) in test [5]; 27.1% (inactive) in test [6].
Take `C=CCCCCCCC=C`: the growth inhibition in test [1] was -23.6% (inactive); in test [2], -43% (inactive); in test [3], -4.1% (inactive); in test [4], 2.45% (inactive); in test [5] it was -34.2% (inactive); in test [6] it was -19.4% (inactive).
As for `COc1ccc(C2c3cc(OC)c(OC)cc3C(Cc3ccc([N+](=O)[O-])cc3)C2c2ccc([N+](=O)[O-])cc2)cc1OC` (stereo not given), the growth inhibition is 10.7% (inactive) in test [1]; 19.8% (inactive) in test [2]; -4.15% (inactive) in test [3]; 16.1% (inactive) in test [4]; 23.2% (inactive) in test [5]; 6.55% (inactive) in test [6].
Consider `CC(=O)CC(=O)Nc1ccc(-c2ccc(NC(=O)CC(C)=O)c(Cl)c2)cc1Cl`, for which the growth inhibition in test [1] was -22.2% (inactive); in test [2], -27.7% (inactive); in test [3], -10.2% (inactive); in test [4], 1.9% (inactive); in test [5], -16.6% (inactive); in test [6], -6.35% (inactive).
For `CC1(C)CC(=O)C=C(NCc2ccccc2)C1`, the growth inhibition is -0.95% (inactive) in test [1]; -2.6% (inactive) in test [2]; -8.35% (inactive) in test [3]; -24.9% (inactive) in test [4]; -19.1% (inactive) in test [5]; 11.2% (inactive) in test [6].
Take `CCCOC(=O)C1C(=O)CC(c2ccccc2)C1c1ccccc1` (stereo not given): the growth inhibition is 1.95% (inactive) in test [1]; -2.05% (inactive) in test [2]; 1.3% (inactive) in test [3]; -4.15% (inactive) in test [4]; 1.25% (inactive) in test [5]; -0.4% (inactive) in test [6].
With `CC(=O)Nc1ccc(-c2nnc(SCC(=O)Nc3cccc([N+](=O)[O-])c3)o2)cc1`, the growth inhibition in test [1] was -2% (inactive); in test [2], 5.15% (inactive); in test [3], 15.6% (inactive); in test [4], -17.5% (inactive); in test [5], -10.7% (inactive); in test [6] it was 0.4% (inactive).
On to `COC(=O)c1cc(Cl)ccc1OCC(=O)Nc1ccccc1`, for which the growth inhibition in test [1] was -6.3% (inactive); in test [2] it was -2.5% (inactive); in test [3], 13.4% (inactive); in test [4], -8.2% (inactive); in test [5], -6.55% (inactive); in test [6], -29.1% (inactive).
Turning to `O=C1CC(c2ccccc2)n2c(nc3ccccc32)N1` (stereo not given), the growth inhibition is 5% (inactive) in test [1]; 1.85% (inactive) in test [2]; -18.1% (inactive) in test [3]; -14.1% (inactive) in test [4]; -15.4% (inactive) in test [5]; -64.2% (inactive) in test [6].
For `CS(C)=C(C(=O)c1ccccc1)/C(=C/C(=O)c1ccccc1)c1ccccc1`, the growth inhibition in test [1] is 21.5% (inactive); in test [2], 26.2% (inactive); in test [3] it was 65% (inactive); in test [4] it was 36% (inactive); in test [5] it was 43.6% (inactive); in test [6] it was 79% (active).
In the case of `C=C(COc1ccc(OC)cc1)C(C)(C)C`, the growth inhibition in test [1] was 18.9% (inactive); in test [2], 13.3% (inactive); in test [3] it was -17.4% (inactive); in test [4] it was -14.4% (inactive); in test [5], 14.7% (inactive); in test [6], -19.5% (inactive).
Take `CC1(C)C2CC(C(=O)O)C1C2` (stereo not given): the growth inhibition in test [1] was 2.75% (inactive); in test [2], 5.8% (inactive); in test [3], 2.05% (inactive); in test [4], 3.8% (inactive); in test [5], -10.8% (inactive); in test [6], -19.1% (inactive).
With `COc1ccc(C=O)cc1OCc1ccccc1`, the growth inhibition is -10.2% (inactive) in test [1]; -29.4% (inactive) in test [2]; -3.15% (inactive) in test [3]; -7.35% (inactive) in test [4]; -18.2% (inactive) in test [5]; 7.55% (inactive) in test [6].
`COc1ccc(/C(C)=C\C(=O)O)c(O)c1OC`: the growth inhibition in test [1] was 5.9% (inactive); in test [2] it was 6.85% (inactive); in test [3], -4.65% (inactive); in test [4], 3.55% (inactive); in test [5], 22.1% (inactive); in test [6] it was 7.8% (inactive).
